{"source": "the OligoGym collection"}
{"molecular_target": "MTX3", "assay": "pooled miR-30 sensor sort-seq; sequence = guide strand", "settings": "shRNA"}
{"sequence": "TAAAGTAATTGTCACTCTCAAC", "sensor-assay potency score (higher = more potent)": -1.48}
{"sequence": "TAATTGTCACTCTCAACCCAGA", "sensor-assay potency score (higher = more potent)": -0.703}
{"sequence": "ATAATCAGCATTATATTTCTGT", "sensor-assay potency score (higher = more potent)": 0.674}
{"sequence": "TATCACATTGACTTTCAAGGGT", "sensor-assay potency score (higher = more potent)": 0.582}
{"sequence": "TTATCTATCACATTGACTTTCA", "sensor-assay potency score (higher = more potent)": -0.0166}
{"sequence": "TTGGCGAAGATTGTCATCCATC", "sensor-assay potency score (higher = more potent)": -1.1}
{"sequence": "TTTAGGAAACCGTACTTTGTAA", "sensor-assay potency score (higher = more potent)": -0.773}
{"sequence": "TAGAAGATTTAGGCACTCCTTG", "sensor-assay potency score (higher = more potent)": -0.542}
{"sequence": "TTGCTGAGAGTTCATAATCAGC", "sensor-assay potency score (higher = more potent)": -1.72}
{"sequence": "TTTGCCTTCACACACTTGGTGT", "sensor-assay potency score (higher = more potent)": -0.519}
{"sequence": "TTAATATTTATCTATGTGCTAC", "sensor-assay potency score (higher = more potent)": -0.31}
{"molecular_target": "MUC16", "assay": "pooled miR-30 sensor sort-seq; sequence = guide strand", "settings": "shRNA"}
{"sequence": "TTGACATAGAGACTGTTCCGGT", "sensor-assay potency score (higher = more potent)": -0.323}
{"sequence": "TTCAGTAGTAGCACTAGTGGGC", "sensor-assay potency score (higher = more potent)": 0.151}
{"sequence": "TTGGACTTTCTGAACTAGCGTG", "sensor-assay potency score (higher = more potent)": -0.377}
{"sequence": "TTGTCTTTGAAACCAGTTCTGG", "sensor-assay potency score (higher = more potent)": -0.722}
{"sequence": "TTGACATAGAAACTATTGCTTG", "sensor-assay potency score (higher = more potent)": -0.839}
{"sequence": "TTGTCTGTGATGTTGAACTTGA", "sensor-assay potency score (higher = more potent)": -0.129}
{"sequence": "TTGACATAGAGACTGTTCCTGT", "sensor-assay potency score (higher = more potent)": -0.0675}
{"sequence": "TTGACATAGAGACTGTCCCTGT", "sensor-assay potency score (higher = more potent)": -0.193}
{"sequence": "TAGTTGTCGTTGAAACAGCTGA", "sensor-assay potency score (higher = more potent)": -0.38}
{"sequence": "TTGACATAGAGACTGTGCCTGT", "sensor-assay potency score (higher = more potent)": -0.153}
{"sequence": "TTTGTCTCTGTTGTTGAGCTGG", "sensor-assay potency score (higher = more potent)": 0.192}
{"molecular_target": "MUC20", "assay": "pooled miR-30 sensor sort-seq; sequence = guide strand", "settings": "shRNA"}
{"sequence": "TTTACTGAAACACAGAACATGT", "sensor-assay potency score (higher = more potent)": -0.607}
{"sequence": "TAACTTGGTGTCTCAACAGAGA", "sensor-assay potency score (higher = more potent)": -0.859}
{"sequence": "TCTGTGGTCGGCCTCGTCCGGG", "sensor-assay potency score (higher = more potent)": -1.58}
{"sequence": "TTCGCTGAGGTTGTGATCTTGG", "sensor-assay potency score (higher = more potent)": 0.418}
{"sequence": "TGAAACACAGAACATGTGCCAA", "sensor-assay potency score (higher = more potent)": -0.681}
{"sequence": "TTAATAACCTCGATGTTTGTGA", "sensor-assay potency score (higher = more potent)": -0.0395}
{"sequence": "TTGGTGTCTCAACAGAGAGGGC", "sensor-assay potency score (higher = more potent)": -0.842}
{"sequence": "TACTGAAACACAGAACATGTGC", "sensor-assay potency score (higher = more potent)": 0.46}
{"sequence": "TTGTGAGTGTCTTTGCCTCTTC", "sensor-assay potency score (higher = more potent)": -0.403}
{"sequence": "TTCACCTGCACTCACGTCTGTG", "sensor-assay potency score (higher = more potent)": -1}
{"sequence": "TTCATCGTGGTCTTCGCTGAGG", "sensor-assay potency score (higher = more potent)": -0.448}
{"molecular_target": "MUC4", "assay": "pooled miR-30 sensor sort-seq; sequence = guide strand", "settings": "shRNA"}
{"sequence": "TTGTGAGTAGAAAACAGGGGTG", "sensor-assay potency score (higher = more potent)": -0.53}
{"sequence": "TTGTCTGTGAAGTAGAGGGAAT", "sensor-assay potency score (higher = more potent)": -1.17}
{"sequence": "TAACTGACACCATCCAAGGTGG", "sensor-assay potency score (higher = more potent)": -0.587}
{"sequence": "TAGATGGAGAAGGACACACAGC", "sensor-assay potency score (higher = more potent)": -1.17}
{"sequence": "TTCAGGAAGTCAATGACCGGGC", "sensor-assay potency score (higher = more potent)": -0.298}
{"sequence": "TTCACCATAGAACGTCTCGTAT", "sensor-assay potency score (higher = more potent)": -0.617}
{"sequence": "TTCAGGAAATAGGAGAACCTGG", "sensor-assay potency score (higher = more potent)": -1.36}
